# Test results reported in PubChem BioAssay (NCI).
# “And” between values parts separate entries of the source, which are not always exact repeats. Identical values can stand only once. About 83,000 compounds went through this panel and 20% of them were active in at least one assay; those are over-represented in the sample as a whole.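 Cell lines were cultured in 96-well plates, exposed to a single compound concentration, and assessed for percent growth 48 hours later.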 Values without a mark were called inactive. The source made the active and inactive calls. Rule for the calls: active = growth percent below 10; inactive = the rest.
# Test system: MDA-MB-468 breast
# Test: NCI-60 one-dose screen, 48 h (100 = growth as untreated, 0 = no growth, -100 = all killed)
# Conditions: 10 µM unless noted
row,SMILES,growth
1,COCCNc1ccc2c3c(cccc13)C(=O)N(CCN(C)C)C2=O,45.2%
2,N=C(N)SCc1cccc2c(CSC(=N)N)cccc12,108%
3,CCCCNc1ccc(C#N)c(OCCN(CC)CC)c1,90.1%
4,CCOC(=O)c1cnn(-c2ccc(S(N)(=O)=O)cc2)c1N,94.7%
5,Cc1c(C(N)=O)sc2nc(SCC(=O)Nc3ccc(Cl)cc3)n(-c3ccccc3)c(=O)c12,106%
6,CCN(c1ccc(Cl)cc1)c1nc(-c2ccc([N+](=O)[O-])cc2)cs1,83.8%
7,C=C(C)CCC(C)N1CCC(N2CCC(C(=O)NCCc3ccccc3)CC2)CC1 (configuration not stated),48.4%
8,CCOC(=O)/C=C1\S/C(=N\Nc2cc(=O)[nH]c3ccc(Cl)cc23)N(c2ccccc2)C1=O,80.8%
9,CN1CCN(c2nc(C3=C(c4c[nH]c5ccccc45)C(=O)NC3=O)c3ccccc3n2)CC1,131%
10,Cc1cc(Nc2ncnc3ccc(NC4=NC(C)(C)CO4)cc23)ccc1Oc1ccn2ncnc2c1,-60.6% (active)
11,NC1CCC(C(=O)O)CC1 (configuration not stated),99.8% and 107%
12,Cc1ccc(C(=O)c2sc3nc4c(cc3c2N)CCCC4)c(C)c1,32.3%
13,S=c1sc2c(Cl)nc(-c3cccnc3)nc2n1-c1ccccc1,-34.2% (active)
14,COC(=O)[C@H](Cc1cn(C)cn1)NC(=O)[C@H](Cc1c[nH]c2ccccc12)NC(=O)Nc1cc(C(F)(F)F)cc(C(F)(F)F)c1,-75.7% [100 µM] (active)
15,CC(C)(C)c1cc(C(C)(C)C)cc(S(=O)(=O)Nc2cc3ccccc3cc2C(=O)NCCN)c1,-69.6% (active)
16,O=C(O)c1cn(C2CC2)c2cc(N3CCN(C(=O)c4cc(-c5ccc(Cl)cc5)nc5ccccc45)CC3)c(F)cc2c1=O,99%
17,O=C1OCC2=C1C(c1ccc3c(c1)OCO3)CC(=O)N2c1cccc(Cl)c1 (configuration not stated),88.1%
18,CC(=O)c1c(O)cc2c3c1OC(C)(C)C1CCC(C)(CC31)O2 (configuration not stated),85.9%
19,Cc1nn(-c2ccccc2)c2nc(Cl)c(/C=C/C(=O)c3ccccc3)c(-c3ccccc3)c12,105%
20,COc1ccc2c(c1)O/C(=C/c1ccc(OCC(=O)Nc3ccc(S(N)(=O)=O)cc3)cc1)C2=O,86.3%
21,O=c1c2c(=NCCN3CCCC3)cc3c(=O)n(CCCN4CCOCC4)c(=O)c4ccc(c(O)n1CCCN1CCOCC1)c2c4-3,-49.4% (active)
22,COc1ccc(Cn2cc(C(=O)N=Nc3c(O)[nH]c4c(Cl)cccc34)nn2)cc1,98.6%
23,Cc1ccc(-n2nc(C(C)(C)C)cc2NC(=O)NCc2cc(F)ccc2Oc2ccc3c(cnn3CCO)c2)cc1,23.5%
24,c1ccc(-c2c(-c3ccccc3)[n+](Cc3ccc4ccccc4c3)cn2Cc2ccc3ccccc3c2)cc1,-85% (active)
25,O=c1oc2c(cnc3ccccc32)cc1-c1ccsc1,85.5%
26,Cc1ccc(-c2csc(NC(=O)CSc3nc(-c4ccccc4)cc(=O)[nH]3)n2)cc1,108%
27,S=c1ccnc[nH]1,122%
